VP16 counter: counter-screen for ROR gamma inhibitors: Gal4-VP16 reporter. Drosophila S2 Gal4-VP16 UAS-luciferase, luminescence, 20 h. Potency, µM (top dose mostly 53.6 µM), actives largely listed as inhibitors. actives 3.5% (n = 310,000). AID 2546;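 also: Gal4-VP16 expression switched on by copper sulfate through the metallothionein promoter; nearly all actives have a fitted effect of over 50% in size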
RORg inh: ROR gamma (mouse) transcription inhibition. AID 2551. Potency, µM (titrated, usually from 53.6 µM), most hits filed as inhibitors. actives 5.4% (n = 310,000). Drosophila S2 Gal4-RORgamma UAS-luciferase reporter, 20 h; also: nearly all actives have a fitted effect of over 60% in size
Target sequence (P51450 whole entry, looked up, the tested form may be a part): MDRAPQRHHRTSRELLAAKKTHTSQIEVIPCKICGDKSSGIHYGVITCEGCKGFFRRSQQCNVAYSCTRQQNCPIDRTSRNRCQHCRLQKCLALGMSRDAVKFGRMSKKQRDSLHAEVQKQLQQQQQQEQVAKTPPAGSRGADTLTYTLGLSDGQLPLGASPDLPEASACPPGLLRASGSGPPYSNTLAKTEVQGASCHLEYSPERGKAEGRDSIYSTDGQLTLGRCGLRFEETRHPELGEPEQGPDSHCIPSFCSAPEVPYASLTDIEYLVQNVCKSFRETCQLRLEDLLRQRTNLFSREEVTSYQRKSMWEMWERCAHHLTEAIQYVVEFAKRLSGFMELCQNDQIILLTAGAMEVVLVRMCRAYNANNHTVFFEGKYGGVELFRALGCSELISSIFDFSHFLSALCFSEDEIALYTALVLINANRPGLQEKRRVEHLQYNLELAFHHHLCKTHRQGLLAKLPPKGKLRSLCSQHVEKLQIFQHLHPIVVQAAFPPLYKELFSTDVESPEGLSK
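Luminescence from a UAS-regulated Photinus luciferase reporter in stably transfected Drosophila Schneider cells is measured; decreased signal marks ROR gamma inhibition. Fusion expression is induced by 700 uM copper sulfate for 20 hr.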
IL1B secr inh: inhibitors of inflammasome signaling (IL-1 beta secretion); THP-1 LPS/ATP IL-1B secretion, AlphaLISA, 16 h; hits give low values; activity change, % at 57.5 µM; actives 4.7% (n = 360,000); AID 743279; in the data active = activity change below about -50%; inconclusive = mostly about -30% to -49%
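THP-1 cells pretreated 1 hr with compounds (up to 57.5 uM final), then stimulated with LPS (250 ng/mL final) plus ATP (1.25 mM final); secreted IL-1B measured by AlphaLISA after 16 hr, decreased signal indicating inhibition.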
DT40 TDP1 CPT: growth inhibition of DT40 Tdp1-/-;hTDP1 cells with camptothecin (screen for TDP1 inhibitors); Potency, µM (series often up to 46.2 µM), actives largely listed as inhibitors; chicken DT40 Tdp1-/-;hTDP1 cells + 20 nM CPT, ATP luminescence, 48 h; actives 12% (n = 420,000); also: nearly all actives have a fitted effect of over 55% in size
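Chicken DT40 Tdp1-/- cells complemented with human TDP1, 400 cells/well, exposed to compounds plus 20 nM camptothecin for at least 48 h at 37 C; viability read as ATP content by CellTiter-Glo luminescence.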
TDP1 cell noCPT: qHTS for Inhibitors of human tyrosyl-DNA phosphodiesterase 1 (TDP1): qHTS in cells in absence of CPT; DT40 Tdp1-/- hTDP1 cells, no CPT, ATP luminescence, 48 h; Potency, µM (series often up to 46.2 µM), actives largely listed as inhibitors; actives 15% (n = 420,000); also: nearly all actives have a fitted effect of over 55% in size
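A cellular qHTS used chicken DT40 cells lacking endogenous Tdp1 but carrying stably transfected human TDP1. Compounds were applied without camptothecin, and cell growth kinetics were judged by ATP-dependent luminescence after ≥48 hr.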
LDHA block: blocks human lactate dehydrogenase A. purified LDHA, NADH/diaphorase-resazurin fluorescence; hits give low values. P00338. actives 0.15% (n = 480,000). AID 1347041. activity change, % (values are at about 110 or 230 µM); in the data active = activity change below about -30%; inconclusive = mostly about -25% to -30%
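Remaining NADH was detected by diaphorase (0.133 mg/mL) converting 37 µM resazurin to fluorescent resorufin, read at 0 and 20 minutes. The preceding 5-minute room-temperature reaction used 2 nM LDHA, 0.2 mM sodium pyruvate and 0.06 mM NADH at pH 7.4.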
Of the large screens only hits and unclear results are named; the others gave an inactive call; ! = not confirmed by another sample. Hits are enriched below; roughly 18% of the tested compounds scored in any of these assays. Unless noted, calls follow the shape of the dose curve; as a rule, active = well fitted curve in the direction sought with a large enough effect; inconclusive = small, poorly fitted or top-dose-only effect, or another doubt; inactive = no such curve, though single readings can be large; an effect the other way counts as inactive or inconclusive.

c1ccc(CCN2CCCCC2)cc1	none (no result: VP16 counter, RORg inh, IL1B secr inh, LDHA block)
CC(=O)OC1CCC2(C=O)[C@H]3CCC4(C)C(C5=CC(=O)OC5)CCC4(O)[C@@H]3CCC2(O)C1 (stereo partly specified)	none (no result: VP16 counter, RORg inh, IL1B secr inh, DT40 TDP1 CPT, TDP1 cell noCPT)
CN(C)CCCCCCN(C)C (tested in a mixture with another compound)	none (no result: VP16 counter, RORg inh, IL1B secr inh, LDHA block)
c1ccc(-c2ccc(C(c3ccccc3)n3ccnc3)cc2)cc1 (stereo unspecified)	VP16 counter inconclusive, RORg inh 10µM!, DT40 TDP1 CPT 10µM, TDP1 cell noCPT 23µM
CCOC(=O)/C(C#N)=C1/SC(C)C(=O)N1c1ccc(Br)cc1 (stereo unspecified)	RORg inh 11.2µM
N#CC(C#N)=Cc1cccnc1	IL1B secr inh -86.0, DT40 TDP1 CPT 9.2µM, TDP1 cell noCPT 9.2µM
ClCCN(CCCl)c1ccc(/C=C/c2ccnc3ccccc23)cc1	DT40 TDP1 CPT 3.98µM, TDP1 cell noCPT 3.55µM (no result: VP16 counter, RORg inh, IL1B secr inh)
CCc1ccc(-n2nc(C)c3c2NC(=O)CSC3c2ccccc2C)cc1 (stereo unspecified)	DT40 TDP1 CPT inconclusive, TDP1 cell noCPT 18µM (no result: VP16 counter, RORg inh, IL1B secr inh)
ClCCN(CCCl)c1ccc(C=Cc2ccncn2)cc1	IL1B secr inh inconclusive, DT40 TDP1 CPT 6.51µM, TDP1 cell noCPT 9.2µM (no result: VP16 counter, RORg inh)
CCCCCC(O)C1C(=O)OC(C)C(O)\C=C/C=C\C=C/C=C\C=C(\C)C(O)C(O)C(O)CC(O)CC(O)CC(O)CC(O)CC1O (stereo unspecified)	none (no result: IL1B secr inh, DT40 TDP1 CPT, TDP1 cell noCPT, LDHA block)
Cc1ncc(CN2CCCC(C(=O)c3ccc(C(C)(C)C)cc3)C2)s1 (stereo unspecified)	VP16 counter inconclusive, RORg inh inconclusive, DT40 TDP1 CPT 21µM, TDP1 cell noCPT 12µM
CCCCc1ccc2[nH]cc(CCN)c2c1	IL1B secr inh -89, DT40 TDP1 CPT 21µM, TDP1 cell noCPT 21µM
CCOC(=O)[C@]12Cc3cc(C)ccc3[C@H]1N(Cc1ccccc1)C(=O)c1cc(F)c(F)cc12	DT40 TDP1 CPT 20.6µM, TDP1 cell noCPT 14.6µM (no result: VP16 counter, RORg inh, IL1B secr inh)
Cc1[nH]c2ccccc2c1CN1CCCCC1	DT40 TDP1 CPT 1.64µM, TDP1 cell noCPT 3.66µM (no result: VP16 counter, RORg inh)
O=C(Cc1c[nH]c2ccccc12)N1CCN(CC(=O)N2CCCCCC2)CC1	none (no result: VP16 counter, RORg inh, IL1B secr inh, DT40 TDP1 CPT, TDP1 cell noCPT)
C[C@H](CO)N1C[C@H](C)[C@@H](CN(C)C(=O)Nc2ccc(C(F)(F)F)cc2)Oc2c(NS(=O)(=O)c3cccs3)cccc2C1=O	DT40 TDP1 CPT inconclusive, TDP1 cell noCPT inconclusive (no result: VP16 counter, RORg inh)
CCCc1nc2ccccc2c(=O)n1-c1ccc(OC)cc1	DT40 TDP1 CPT inconclusive, TDP1 cell noCPT 23µM
COc1cccc(O)c1CN1CCCC(C(=O)c2ccccc2SC)C1 (stereo unspecified)	DT40 TDP1 CPT 16µM, TDP1 cell noCPT 18µM
COc1ccc(C(=O)C2CCCN(Cc3cnc(C)s3)C2)cc1OC (stereo unspecified)	none
CC(C)CCCC(C)C1CCC2C3C(=O)C=C4CC(O)CC[C@@]4(C)C3CC[C@@]12C (stereo partly specified)	none (no result: IL1B secr inh, LDHA block)
CN(C)CCOC(=O)Cc1ccccc1	none (no result: VP16 counter, RORg inh, IL1B secr inh, DT40 TDP1 CPT, TDP1 cell noCPT)
O=C(c1ccc(C(F)(F)F)cc1)C1CCCN(Cc2ccncc2)C1 (stereo unspecified)	VP16 counter inconclusive, RORg inh inconclusive, DT40 TDP1 CPT 10µM, TDP1 cell noCPT 10µM
CCc1ccc(-n2nc(C)c3c2NC(=O)CSC3c2ccc(OC)cc2OC)cc1 (stereo unspecified)	DT40 TDP1 CPT 18µM, TDP1 cell noCPT 23µM (no result: VP16 counter, RORg inh, IL1B secr inh)
O=C(c1c[nH]cc1-c1ccccc1)c1cccc2ccccc12	DT40 TDP1 CPT 18.4µM, TDP1 cell noCPT 14.6µM
